In PMC11006913 one finds binding signal data, which are given here for 9 sequences.

Numbering of substitutions follows the chain as printed.

Common to all, as to assay: PBM; 200 nM protein, PBS
Common to all, as to conditions: dsDNA, one strand shown

The target of test [1] is T1, PAX4 (Homo sapiens, UniProt O43316 9-242, R200K).
T1 sequence: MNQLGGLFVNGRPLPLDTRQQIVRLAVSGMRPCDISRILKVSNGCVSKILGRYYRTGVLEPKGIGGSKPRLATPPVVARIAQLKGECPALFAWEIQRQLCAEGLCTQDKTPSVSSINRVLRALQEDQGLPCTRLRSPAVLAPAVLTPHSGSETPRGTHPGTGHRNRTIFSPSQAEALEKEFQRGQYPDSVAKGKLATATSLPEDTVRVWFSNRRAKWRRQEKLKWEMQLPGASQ

In test [2] the target is T2, PAX4 (Homo sapiens, UniProt O43316 9-242).
T2 sequence: T1 sequence with K192R

The target in test [3] is T3, PAX4 (Homo sapiens, UniProt O43316 9-242, R200Q).
T3 sequence: T1 sequence with K192Q

For test [4], the target named is T4, PAX4 (Homo sapiens, UniProt O43316 9-242, F177V).
T4 sequence: T1 sequence with F169V, K192R

Test [5] addresses HOXA2 (Homo sapiens, UniProt O43364 129-215, R185T).
For another test, the target named is PITX2 (Homo sapiens, UniProt Q99697 72-157).
Test [6] deals with HOXA2 (Homo sapiens, UniProt O43364 129-215, R185K).
Chain of HOXA2 (Homo sapiens, UniProt O43364 129-215, R185K) (O43364 129-215 R185K): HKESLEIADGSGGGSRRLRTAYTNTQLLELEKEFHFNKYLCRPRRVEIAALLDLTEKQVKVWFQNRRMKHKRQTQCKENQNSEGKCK
For test [7], the target named is T5, PAX4 (Homo sapiens, UniProt O43316 9-242, F177Y).
T5 sequence: T1 sequence with F169Y, K192R

Test [8] concerns the target T6, PAX4 (Homo sapiens, UniProt O43316 9-242, R227W).
T6 sequence: T1 sequence with K192R, R219W

The target of test [9] is HOXA2 (Homo sapiens, UniProt O43364 129-215, Y150S).
Chain of HOXA2 (Homo sapiens, UniProt O43364 129-215, Y150S) (O43364 129-215 Y150S): as the sequence (O43364 129-215 R185K) above, with Y22S, K57R counted along it
Test [10] has as its target HOXA2 (Homo sapiens, UniProt O43364 129-215).
In test [11] the target is HOXD13 (Homo sapiens, UniProt P35453 263-343, T313R).
Chain of HOXD13 (Homo sapiens, UniProt P35453 263-343, T313R) (P35453 263-343 T313R): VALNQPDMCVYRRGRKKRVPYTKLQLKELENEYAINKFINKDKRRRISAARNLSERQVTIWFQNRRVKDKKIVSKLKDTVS
Test [12] has as its target HOXD13 (Homo sapiens, UniProt P35453 263-343).
Test [13] has as its target HOXD13 (Homo sapiens, UniProt P35453 263-343, T313A).
Test [14] has as its target ALX3 (Homo sapiens, UniProt O95076 139-225, N203Q).
Test [15] addresses ALX3 (Homo sapiens, UniProt O95076 139-225).
Test [16] deals with ALX3 (Homo sapiens, UniProt O95076 139-225, L168Q).
Chain of ALX3 (Homo sapiens, UniProt O95076 139-225, L168Q) (O95076 139-225 L168Q): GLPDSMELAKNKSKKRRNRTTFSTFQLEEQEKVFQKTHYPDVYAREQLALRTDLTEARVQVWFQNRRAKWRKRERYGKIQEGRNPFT
Test [17] addresses ALX3 (Homo sapiens, UniProt O95076 139-225, L168V).
For test [18], the target named is ALX3 (Homo sapiens, UniProt O95076 139-225, N203S).
Chain of ALX3 (Homo sapiens, UniProt O95076 139-225, N203S) (O95076 139-225 N203S): as the sequence (O95076 139-225 L168Q) above, with Q30L, N65S counted along it
The target of test [19] is T7, NKX2-6 (Homo sapiens, UniProt A6NCS4 118-204).
T7 sequence: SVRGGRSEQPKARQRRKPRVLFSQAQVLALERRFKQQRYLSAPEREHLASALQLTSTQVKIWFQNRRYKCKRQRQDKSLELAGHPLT

Test [20] deals with T8, NKX2-6 (Homo sapiens, UniProt A6NCS4 118-204, F151L).
T8 sequence: T7 sequence with F34L

Chain of HOXA2 (Homo sapiens, UniProt O43364 129-215) (O43364 129-215): as the sequence (O43364 129-215 R185K) above, with K57R counted along it
Chain of HOXA2 (Homo sapiens, UniProt O43364 129-215, R185T) (O43364 129-215 R185T): as the sequence (O43364 129-215 R185K) above, with K57T counted along it
Chain of ALX3 (Homo sapiens, UniProt O95076 139-225, L168V) (O95076 139-225 L168V): as the sequence (O95076 139-225 L168Q) above, with Q30V counted along it
Chain of ALX3 (Homo sapiens, UniProt O95076 139-225, N203Q) (O95076 139-225 N203Q): as the sequence (O95076 139-225 L168Q) above, with Q30L, N65Q counted along it
Chain of HOXD13 (Homo sapiens, UniProt P35453 263-343, T313A) (P35453 263-343 T313A): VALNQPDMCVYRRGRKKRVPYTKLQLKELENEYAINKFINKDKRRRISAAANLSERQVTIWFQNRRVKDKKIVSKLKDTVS
Chain of HOXD13 (Homo sapiens, UniProt P35453 263-343) (P35453 263-343): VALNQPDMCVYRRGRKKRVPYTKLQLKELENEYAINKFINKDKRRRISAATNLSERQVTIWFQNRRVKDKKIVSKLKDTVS
Chain of ALX3 (Homo sapiens, UniProt O95076 139-225) (O95076 139-225): as the sequence (O95076 139-225 L168Q) above, with Q30L counted along it

AGTGATTA: the binding signal with PAX4 [1] is 11.1 upbm affinity estimate (log intensity, higher = more binding, comparable within an allelic series); with PAX4 [2], 11.4 upbm affinity estimate (log intensity, higher = more binding, comparable within an allelic series); in the test with PAX4 [3] it was 11.1 upbm affinity estimate (log intensity, higher = more binding, comparable within an allelic series); with PAX4 [4], 10.3 upbm affinity estimate (log intensity, higher = more binding, comparable within an allelic series).

As to CGGAGGGC, the binding signal with PAX4 [1] is 9.09 upbm affinity estimate (log intensity, higher = more binding, comparable within an allelic series); with PAX4 [2] it was 9.28 upbm affinity estimate (log intensity, higher = more binding, comparable within an allelic series); with HOXA2 [5] it was 7.21 upbm affinity estimate (log intensity, higher = more binding, comparable within an allelic series); with PAX4 [3] it was 9.19 upbm affinity estimate (log intensity, higher = more binding, comparable within an allelic series); in the test with PITX2, 7.96 upbm affinity estimate (log intensity, higher = more binding, comparable within an allelic series); in the test with HOXA2 [6], 10.3 upbm affinity estimate (log intensity, higher = more binding, comparable within an allelic series). For the same sequence, the binding signal with PAX4 [4] is 9.08 upbm affinity estimate (log intensity, higher = more binding, comparable within an allelic series); in the test with PAX4 [7], 9 upbm affinity estimate (log intensity, higher = more binding, comparable within an allelic series); with PAX4 [8] it was 9.1 upbm affinity estimate (log intensity, higher = more binding, comparable within an allelic series); with HOXA2 [9] it was 10.3 upbm affinity estimate (log intensity, higher = more binding, comparable within an allelic series); with HOXA2 [10], 7.24 upbm affinity estimate (log intensity, higher = more binding, comparable within an allelic series).

Take GCCCCACC: the binding signal with PAX4 [1] is 9.5 upbm affinity estimate (log intensity, higher = more binding, comparable within an allelic series); with PAX4 [2] it was 9.33 upbm affinity estimate (log intensity, higher = more binding, comparable within an allelic series); with HOXD13 [11], 9.66 upbm affinity estimate (log intensity, higher = more binding, comparable within an allelic series); in the test with PAX4 [3], 9.38 upbm affinity estimate (log intensity, higher = more binding, comparable within an allelic series); in the test with HOXD13 [12], 9.74 upbm affinity estimate (log intensity, higher = more binding, comparable within an allelic series); in the test with PAX4 [4] it was 9.19 upbm affinity estimate (log intensity, higher = more binding, comparable within an allelic series). Also, the binding signal with PAX4 [7] is 9.3 upbm affinity estimate (log intensity, higher = more binding, comparable within an allelic series); with HOXD13 [13], 9.8 upbm affinity estimate (log intensity, higher = more binding, comparable within an allelic series); with PAX4 [8], 9.4 upbm affinity estimate (log intensity, higher = more binding, comparable within an allelic series).

For the sequence CTAATAAC, the binding signal in the test with PAX4 [1] was 11.1 upbm affinity estimate (log intensity, higher = more binding, comparable within an allelic series); with PAX4 [2] it was 11.3 upbm affinity estimate (log intensity, higher = more binding, comparable within an allelic series); with PAX4 [3] it was 11.1 upbm affinity estimate (log intensity, higher = more binding, comparable within an allelic series); in the test with PAX4 [4], 10.4 upbm affinity estimate (log intensity, higher = more binding, comparable within an allelic series).

On to CCAGGGGG, for which the binding signal was 9.05 upbm affinity estimate (log intensity, higher = more binding, comparable within an allelic series) with PAX4 [1]; 9.19 upbm affinity estimate (log intensity, higher = more binding, comparable within an allelic series) with PAX4 [2]; 7.64 upbm affinity estimate (log intensity, higher = more binding, comparable within an allelic series) with ALX3 [14]; 9.12 upbm affinity estimate (log intensity, higher = more binding, comparable within an allelic series) with PAX4 [3]; 9.04 upbm affinity estimate (log intensity, higher = more binding, comparable within an allelic series) with PAX4 [4]; 7.54 upbm affinity estimate (log intensity, higher = more binding, comparable within an allelic series) with ALX3 [15]. In addition, the binding signal in the test with PAX4 [7] was 9.08 upbm affinity estimate (log intensity, higher = more binding, comparable within an allelic series); with ALX3 [16] it was 7.58 upbm affinity estimate (log intensity, higher = more binding, comparable within an allelic series); with ALX3 [17], 7.54 upbm affinity estimate (log intensity, higher = more binding, comparable within an allelic series); with PAX4 [8], 9.06 upbm affinity estimate (log intensity, higher = more binding, comparable within an allelic series); in the test with ALX3 [18], 7.57 upbm affinity estimate (log intensity, higher = more binding, comparable within an allelic series).

For the sequence CGGAGCCG, the binding signal in the test with PAX4 [1] is 9.19 upbm affinity estimate (log intensity, higher = more binding, comparable within an allelic series); in the test with PAX4 [2], 9.38 upbm affinity estimate (log intensity, higher = more binding, comparable within an allelic series); in the test with HOXA2 [5] it was 7.43 upbm affinity estimate (log intensity, higher = more binding, comparable within an allelic series); with PAX4 [3], 9.24 upbm affinity estimate (log intensity, higher = more binding, comparable within an allelic series); with HOXA2 [6], 10.1 upbm affinity estimate (log intensity, higher = more binding, comparable within an allelic series); with PAX4 [4] it was 9.03 upbm affinity estimate (log intensity, higher = more binding, comparable within an allelic series). The binding signal is 9.04 upbm affinity estimate (log intensity, higher = more binding, comparable within an allelic series) in the test with PAX4 [7]; 9.09 upbm affinity estimate (log intensity, higher = more binding, comparable within an allelic series) with PAX4 [8]; 10.4 upbm affinity estimate (log intensity, higher = more binding, comparable within an allelic series) with HOXA2 [9]; 7.23 upbm affinity estimate (log intensity, higher = more binding, comparable within an allelic series) with HOXA2 [10].

For CCAGGAGC, the binding signal with PAX4 [1] is 9.4 upbm affinity estimate (log intensity, higher = more binding, comparable within an allelic series); with PAX4 [2], 9.35 upbm affinity estimate (log intensity, higher = more binding, comparable within an allelic series); in the test with NKX2-6 [19], 9.22 upbm affinity estimate (log intensity, higher = more binding, comparable within an allelic series); with PAX4 [3] it was 9.51 upbm affinity estimate (log intensity, higher = more binding, comparable within an allelic series); with PAX4 [4], 9.26 upbm affinity estimate (log intensity, higher = more binding, comparable within an allelic series); with PAX4 [7] it was 9.24 upbm affinity estimate (log intensity, higher = more binding, comparable within an allelic series). Also, the binding signal with NKX2-6 [20] is 9.26 upbm affinity estimate (log intensity, higher = more binding, comparable within an allelic series); with PAX4 [8] it was 9.32 upbm affinity estimate (log intensity, higher = more binding, comparable within an allelic series).

For the sequence GTACGTAA, the binding signal in the test with PAX4 [1] is 10.4 upbm affinity estimate (log intensity, higher = more binding, comparable within an allelic series); in the test with PAX4 [2], 10.6 upbm affinity estimate (log intensity, higher = more binding, comparable within an allelic series); in the test with PAX4 [3], 10.6 upbm affinity estimate (log intensity, higher = more binding, comparable within an allelic series).

Take GTGTAATA: the binding signal with PAX4 [1] is 10.9 upbm affinity estimate (log intensity, higher = more binding, comparable within an allelic series); in the test with PAX4 [2] it was 11.1 upbm affinity estimate (log intensity, higher = more binding, comparable within an allelic series); with PAX4 [3], 10.8 upbm affinity estimate (log intensity, higher = more binding, comparable within an allelic series); with PAX4 [4] it was 10.4 upbm affinity estimate (log intensity, higher = more binding, comparable within an allelic series).
